Shown are actives, neighbours in structure and some others; about 3.5% of the full set was active somewhere.
GPR151 activ: activators of human GPR151; PathHunter beta-arrestin GPR151 cells, luminescence; Q8TDV0; actives 1% (n = 650,000); activation, % at 11.2 µM; in the data active = activation above about 4.9%
Target sequence (Q8TDV0 whole entry, looked up): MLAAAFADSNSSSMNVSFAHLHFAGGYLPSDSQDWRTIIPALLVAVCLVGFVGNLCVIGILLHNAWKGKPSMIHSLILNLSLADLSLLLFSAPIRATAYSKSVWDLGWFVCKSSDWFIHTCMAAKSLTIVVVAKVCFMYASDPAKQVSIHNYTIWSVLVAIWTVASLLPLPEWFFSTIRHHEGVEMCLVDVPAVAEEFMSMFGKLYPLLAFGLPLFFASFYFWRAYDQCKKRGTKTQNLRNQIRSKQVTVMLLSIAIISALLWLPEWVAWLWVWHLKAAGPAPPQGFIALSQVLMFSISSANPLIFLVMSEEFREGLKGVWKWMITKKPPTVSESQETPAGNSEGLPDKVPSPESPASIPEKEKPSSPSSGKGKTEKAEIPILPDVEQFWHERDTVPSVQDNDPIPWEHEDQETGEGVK
TEAD-YAP block: TEAD-YAP interaction inhibition; inhibition, % at 9.12 µM; HEK-TIYL cells, TEAD-Gal4/YAP UAS-luciferase luminescence; actives 1.4% (n = 640,000); in the data active = inhibition above about 32%
FBW7 activator: human FBW7 E3 ligase activation, primary screen. Q969H0. AlphaScreen FBW7–phospho-cyclin E peptide binding, activator screen. normalized activity (activation), % at 26.1 µM. actives 0.13% (n = 650,000). AID 1259310; in the data active = normalized activity above about 1.9%;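 also: purified mutant Fbw7 with reduced substrate affinity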
MITF inh: blocks human microphthalmia-associated transcription factor. O75030. actives 0.91% (n = 650,000). inhibition, % at 2.6 µM. AlphaScreen MITF homodimerization, bead proximity signal; in the data active = inhibition above about 50%
GPR151 confirm: confirmation of human GPR151 activators; GPR151 PathHunter beta-arrestin cells, luminescence, 90 min; % of EA-reagent control over plate median; shares compounds with GPR151 activ; 6,700 tested, under 10 active; activation, % at 11.2 µM;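 active = mean percent activation across replicates above the confirmation screen cutoff of 4.91%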
GPR119 counter: activates human GPR119 in a GPR151 counter-screen; shares compounds with GPR151 activ; activation, % at 11.2 µM; actives 0.3% (n = 6,700); GPR119 PathHunter beta-arrestin cells, luminescence, 90 min; 0 = compound-well median, 100 = enzyme-acceptor control;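 active = mean percent activation in the counterscreen above 29.09%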;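 also: counterscreen on off-target GPR119 to flag nonselective hits from the GPR151 activator screen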
A number is an active result.

NC(=O)c1ccccc1N=Cc1c(O)ccc2ccccc12 was read as GPR151 activ inactive, TEAD-YAP block inactive, FBW7 activator inactive and MITF inh inactive.
O=C(O)c1cccc([N+](=O)[O-])c1C(=O)Nc1cccc(Cl)c1Cl was read as GPR151 activ 7.6, TEAD-YAP block inactive, FBW7 activator inactive, MITF inh inactive, GPR151 confirm inactive and GPR119 counter inactive.
COc1cccc(-c2cnn3c(N4CCCCC4CCO)ccnc23)c1 (stereo not given) was read as GPR151 activ inactive, TEAD-YAP block inactive, FBW7 activator inactive and MITF inh inactive.
Screening Cc1ccc(N2C(=O)C3CCCCC3C2=O)cc1F (stereo not given) returned GPR151 activ 8.1, TEAD-YAP block inactive, FBW7 activator inactive, MITF inh inactive, GPR151 confirm inactive and GPR119 counter inactive.
For COc1ccc(Cn2cc(I)c(=O)[nH]c2=O)cc1[N+](=O)[O-] the results were GPR151 activ inactive, TEAD-YAP block inactive, FBW7 activator inactive and MITF inh inactive.
`COc1ccccc1CCN1C(=O)CCC1CCNCCOc1ccccc1` (stereo not given) gave GPR151 activ 7.1, TEAD-YAP block inactive, FBW7 activator inactive, MITF inh inactive, GPR151 confirm inactive and GPR119 counter inactive.
C/C(=N\NC(=O)c1ccc(F)cc1)c1ccc([N+](=O)[O-])cc1 was read as GPR151 activ 8.1, TEAD-YAP block inactive, FBW7 activator inactive, MITF inh inactive, GPR151 confirm inactive and GPR119 counter inactive.
COc1ccc(C=O)cc1Cn1cnc([N+](=O)[O-])n1 was read as GPR151 activ 5.5, TEAD-YAP block inactive, FBW7 activator inactive, MITF inh inactive, GPR151 confirm inactive and GPR119 counter inactive.
Screening COc1ccccc1N=Cc1c(O)n(-c2ccccc2C)c(=O)[nH]c1=O returned GPR151 activ 6.0, TEAD-YAP block inactive, FBW7 activator inactive, MITF inh inactive, GPR151 confirm inactive and GPR119 counter inactive.
Brc1ccc2c(ccc[n+]2C/C=C/c2ccccc2)c1 was read as GPR151 activ 6.2, TEAD-YAP block inactive, FBW7 activator inactive, MITF inh inactive, GPR151 confirm inactive and GPR119 counter inactive.
Cc1nc2sccn2c1-c1csc(Nc2ccc(O)cc2)n1 was read as GPR151 activ inactive, TEAD-YAP block inactive, FBW7 activator inactive and MITF inh inactive.
For CCn1c(SCC(=O)Nc2cc(OC)cc(OC)c2)nnc1-c1cccs1 the results were GPR151 activ 5.5, TEAD-YAP block inactive, FBW7 activator inactive, MITF inh inactive, GPR151 confirm inactive and GPR119 counter inactive.
For CCOc1ccc(Cl)cc1S(=O)(=O)NC(C)c1ccccc1 (stereo not given) the results were GPR151 activ 5.1, TEAD-YAP block inactive, FBW7 activator inactive, MITF inh inactive, GPR151 confirm inactive and GPR119 counter inactive.
Cc1ccc2nc(/C(C#N)=C\c3ccccc3OCC#N)[nH]c2c1 was read as GPR151 activ 5.1, TEAD-YAP block inactive, FBW7 activator inactive, MITF inh inactive, GPR151 confirm inactive and GPR119 counter inactive.
`CCCCN(C)CCNc1nc(=S)[nH]c2ccccc12` gave GPR151 activ inactive, TEAD-YAP block inactive, FBW7 activator inactive and MITF inh inactive.
CCCNC(=O)CSc1nc(-c2ccco2)cc(C(F)(F)F)n1 was read as GPR151 activ inactive, TEAD-YAP block inactive, FBW7 activator inactive and MITF inh inactive.
`COc1ccc2c(c1)COC1(CCN(C(=O)Nc3ccccc3F)CC1)O2` gave GPR151 activ 7.7, TEAD-YAP block inactive, FBW7 activator inactive, MITF inh inactive, GPR151 confirm inactive and GPR119 counter inactive.
Cc1ccc(/C=C2\SC(=S)N(C)C2=O)o1 was read as GPR151 activ inactive, TEAD-YAP block inactive, FBW7 activator inactive and MITF inh inactive.
For Cc1c(C)c2ccc(O)c(O)c2oc1=O the results were GPR151 activ inactive, TEAD-YAP block inactive, FBW7 activator inactive and MITF inh inactive.
For CNC(=O)C1=C(C)NC(=S)NC1c1ccccc1OC (stereo not given) the results were GPR151 activ 9.5, TEAD-YAP block inactive, FBW7 activator inactive, MITF inh inactive, GPR151 confirm inactive and GPR119 counter inactive.
Screening COc1ccc(C(=O)Oc2c(Cl)cc(/C=C3\SC(N)=NC3=O)cc2OC)cc1 returned GPR151 activ 8.2, TEAD-YAP block inactive, FBW7 activator inactive, MITF inh inactive, GPR151 confirm inactive and GPR119 counter inactive.
For CCCSc1nnc2c(n1)OC(c1ccc(F)cc1)Nc1ccccc1-2 (stereo not given) the results were GPR151 activ inactive, TEAD-YAP block inactive, FBW7 activator inactive and MITF inh inactive.
CCCCCc1ccc(OCCOCCn2c[n+](C)c3ccccc32)c(CCCCC)c1 was read as GPR151 activ 4.9, TEAD-YAP block 52, FBW7 activator inactive, MITF inh inactive, GPR151 confirm inactive and GPR119 counter inactive.
Screening COc1ccccc1C=C1C(=O)N(C)C(=S)N(C)C1=O returned GPR151 activ inactive, TEAD-YAP block inactive, FBW7 activator inactive and MITF inh inactive.
`COCCCNc1nc(-c2ccccc2F)nc2ccccc12` gave GPR151 activ 6.3, TEAD-YAP block inactive, FBW7 activator inactive, MITF inh inactive, GPR151 confirm inactive and GPR119 counter inactive.
For Cc1ccc(NN=c2c(=O)c3ccccc3c2=O)cc1 the results were GPR151 activ inactive, TEAD-YAP block inactive, FBW7 activator inactive and MITF inh inactive.
For COc1cccc(COC(=O)c2n[nH]c3ccccc23)c1 the results were GPR151 activ 6.9, TEAD-YAP block inactive, FBW7 activator inactive, MITF inh inactive, GPR151 confirm inactive and GPR119 counter inactive.
For CCCCN1C(=O)c2ccc(C(=O)Nc3cc(Cl)ccc3C(=O)O)cc2C1=O the results were GPR151 activ 7.2, TEAD-YAP block inactive, FBW7 activator inactive, MITF inh inactive, GPR151 confirm inactive and GPR119 counter inactive.
CC1(C)CC(=O)C2=C(C1)N(c1ccccc1)C(=O)CC2c1ccccc1 (stereo not given) was read as GPR151 activ 6.8, TEAD-YAP block inactive, FBW7 activator inactive, MITF inh inactive, GPR151 confirm inactive and GPR119 counter inactive.
`COc1ccc(CCNC(=O)C(=O)NCCCN2CCOCC2)cc1` gave GPR151 activ inactive, TEAD-YAP block inactive, FBW7 activator inactive and MITF inh inactive.

Assay outcomes (PubChem)
